According to PubChem BioAssay (NCATS):
Results filed as inconclusive are left out. The source made the active and inactive calls. Calls follow the shape of the dose curve; as a rule, active = well fitted inhibition curve with a large enough effect; inconclusive = small, poorly fitted or top-dose-only effect; inactive = no such curve, though single readings can be large or run the other way.

molecular target: Cytochrome P450 3A4 (Homo sapiens) (UniProt P08684); assay: qHTS Assay for Inhibitors and Substrates of Cytochrome P450 3A4 (AID 884); details: recombinant CYP3A4, Luciferin-PPXE luminescence; series mostly up to 57.1 µM; also: nearly all actives have a fitted effect of over 50% in size
Procedure, shortened: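 Luminescent readout of luciferin produced by CYP3A4 (20 nM) dealkylation of Luciferin-PPXE, 25 uM (its KM). NADPH-driven reaction ran 60 min at RT after 10 min compound preincubation; data scaled to 57 uM ketoconazole as 100% inhibition.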
Potency is read from the fitted curve at half-maximal effect.

Chain of Cytochrome P450 3A4 (Homo sapiens) (P08684 whole entry, looked up): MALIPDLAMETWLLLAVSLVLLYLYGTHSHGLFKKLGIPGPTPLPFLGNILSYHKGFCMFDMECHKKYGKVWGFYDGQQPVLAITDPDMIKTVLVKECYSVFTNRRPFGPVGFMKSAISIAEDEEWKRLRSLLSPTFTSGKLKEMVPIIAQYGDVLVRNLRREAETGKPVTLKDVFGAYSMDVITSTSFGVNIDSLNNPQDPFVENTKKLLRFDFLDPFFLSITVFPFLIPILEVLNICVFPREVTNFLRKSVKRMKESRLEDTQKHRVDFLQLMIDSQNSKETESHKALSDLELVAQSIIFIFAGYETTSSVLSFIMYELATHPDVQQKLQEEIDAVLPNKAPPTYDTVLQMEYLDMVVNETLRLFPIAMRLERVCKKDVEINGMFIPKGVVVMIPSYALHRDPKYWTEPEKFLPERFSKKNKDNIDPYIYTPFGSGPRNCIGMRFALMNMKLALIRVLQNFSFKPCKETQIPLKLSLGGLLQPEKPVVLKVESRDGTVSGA

Potency, active:
COC(=O)CC1C(C)(C)C(OC(C)=O)[C@@]2(O)C=C3C4CC(=O)OC(c5ccoc5)[C@]4(C)CCC3[C@@]1(C)C2=O (some centres not stated) 7.94 µM
CC(=O)OC1C[C@@]2(C)C(c3ccoc3)OC(=O)C3O[C@@]32[C@]2(C)C(OC(C)=O)CC3C(C)(C)C(OC(C)=O)CC(OC(C)=O)[C@@]3(C)C12 (some centres not stated) 5.01 µM
COc1ccc2c(c1)OCC(Cc1ccc(OC)c(O)c1)C2=O (configuration not stated) 25.1 µM
CC1(C)C(=O)CC[C@@]2(C)C1CC(O)[C@@]1(C)C3=CC(=O)OC(c4ccoc4)[C@]3(C)CCC21 (some centres not stated) 15.8 µM
C/C=C(\C)C(=O)OC1[C@@H]2C=C3C4CC(=O)OC(c5ccoc5)[C@]4(C)CCC3[C@@](C)(C2=O)C(C(O)C(=O)OC)C1(C)C (some centres not stated) 12.6 µM

Potency, inactive:
CC(=O)OCC(=O)C1CCC2C3CCC4=CC(=O)CC[C@@]4(C)C3CC[C@]12C (some centres not stated)
CCCCCC1C(=O)CCC1CC(=O)O (configuration not stated)
CCC(/C=C/C(C)C1CCC2C3CCC4=CC(=O)CC[C@@]4(C)C3CC[C@@]12C)C(C)C (some centres not stated)
Cc1cn(C2CCC(CO)O2)c(=O)[nH]c1=O (configuration not stated)
COc1c(O)cc2c(c1O)C1OC(CO)C(O)[C@H](O)[C@H]1OC2=O (some centres not stated)
CC(=O)OC1C=C[C@]2(C)C(CC(OC(C)=O)[C@@]3(C)C4=CC(=O)OC(c5ccoc5)[C@]4(C)CCC23)C1(C)C (some centres not stated)
COc1ccc(C2CC(=O)c3c(O)cc(O[C@H]4OC(COC5OC(C)C(O)C(O)[C@@H]5O)C(O)C(O)C4O)cc3O2)cc1O (some centres not stated)
